Assay outcomes deposited in PubChem BioAssay by The Scripps Research Institute Molecular Screening Center.
PAD4 FP inh = human PAD4 inhibitors, primary screen, biochemical, fluorescence polarization, 1536-well format; Protein-arginine deiminase type-4 (Homo sapiens), Q9UM07; recombinant PAD4, RCA probe fluorescence polarization; inhibition, % at 6.36 µM; hit rate 0.41% among 330,000; AID 485272, 2010;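 active means percent inhibition above a cutoff equal to the mean of all tested compounds plus 3 SD, cut at about 15% in these data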;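 further: 0% = PAD4 with RCA probe and DMSO and 100% = probe without PAD4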
LYPLA1 counter = LYPLA1 inhibitors, primary screen, counter-screen for PME1 inhibitor project, biochemical, fluorescence polarization, FP-Rh probe ABPP; Acyl-protein thioesterase 1 (Homo sapiens), O75608; recombinant LYPLA1; inhibition, % at 5.9 µM; hit rate 0.16% among 320,000;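 active means inhibition above the mean of all tested compounds plus 3 SD, set per campaign, cut at about 14% in these data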;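 further: inhibitors block serine hydrolase probe labeling of LYPLA1 so polarization falls; 0% = enzyme with DMSO and 100% = wells lacking LYPLA1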
GSTO1 inh = inhibitors of recombinant GSTO1, primary screen, counter-screen for RBBP9 inhibitor project, biochemical, fluorescence polarization; activity-based probe fluorescence polarization; inhibition, % at 5.96 µM; hit rate 1.1% among 300,000; AID 1974, 2009;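 active means inhibition above the campaign mean inhibition plus 3 SD, cut at about 35% in these data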;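 further: 0% = GSTO1-1 with DMSO and 100% = wells lacking GSTO1-1 enzyme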
LYPLA2 inh = LYPLA2 inhibitors, primary screen, counter-screen for PME1 inhibitor project, biochemical, fluorescence polarization, FP-Rh probe ABPP; Acyl-protein thioesterase 2 (Homo sapiens), O95372; recombinant LYPLA2; inhibition, % at 5.9 µM; hit rate 0.38% among 320,000;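 active means inhibition above the screen-wide mean plus 3 SD, limit set per campaign, cut at about 26% in these data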;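 further: 0% = LYPLA2 with DMSO and 100% = wells lacking LYPLA2 enzyme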
Fam108B counter = mouse Fam108B serine hydrolase inhibitors, primary screen, counter-screen for RBBP9 inhibitor project, biochemical, fluorescence polarization. recombinant Fam108B, FP-Rh probe fluorescence polarization. inhibition, % at 9.51 µM. hit rate 0.33% among 300,000;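 active means inhibition above the screen mean inhibition plus 3 SD, computed separately per campaign, cut at about 18% in these data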;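 further: inhibitors lower polarization as less probe binds the enzyme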
PME-1 primary = PME-1 inhibitors via competitive probe labeling, primary screen, biochemical, fluorescence polarization, FP-Rh probe, HTS; recombinant PME-1; Protein phosphatase methylesterase 1 (Homo sapiens), Q9Y570; hit rate 0.53% among 320,000; inhibition, % at 5.9 µM;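 active means inhibition above the campaign mean of all compounds plus 3 SD, cut at about 26% in these data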;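 further: competitive labeling of PME-1 active site by serine hydrolase directed probe; 0% = PME-1 with DMSO and 100% = wells lacking PME-1 enzyme; inhibitors block probe labeling so polarization falls and inhibition rises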
Target sequence (Q9Y570 whole entry, looked up): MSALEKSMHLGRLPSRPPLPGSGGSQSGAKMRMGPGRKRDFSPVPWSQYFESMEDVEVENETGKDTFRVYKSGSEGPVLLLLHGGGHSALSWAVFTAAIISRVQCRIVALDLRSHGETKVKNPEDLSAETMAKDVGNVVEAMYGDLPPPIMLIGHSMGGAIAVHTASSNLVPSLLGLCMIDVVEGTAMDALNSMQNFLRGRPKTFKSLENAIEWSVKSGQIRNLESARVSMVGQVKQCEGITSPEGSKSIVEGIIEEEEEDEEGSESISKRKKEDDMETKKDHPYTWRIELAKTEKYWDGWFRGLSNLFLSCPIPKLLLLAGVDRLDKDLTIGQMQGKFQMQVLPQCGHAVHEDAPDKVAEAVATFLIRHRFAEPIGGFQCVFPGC
Starred values were filed as active, the others as inactive; / = not tested or not shown. Rows were chosen to be rich in hits. Some 1.8% of all compounds tested hit in one or more screens of this group.

SMILES	PAD4 FP inh	LYPLA1 counter	GSTO1 inh	LYPLA2 inh	Fam108B counter	PME-1 primary
O=C(NC1CC1)c1ccc2c(c1)S(=O)(=O)c1cc(Cl)ccc1C2=O	20*	0	/	-4	/	-3
COC/C=C/C1=CC2=CC(=O)C(C)(OC(=O)c3cnc4ccccc4n3)C(=O)C2=CN1C1CCCC1 (centres undefined)	4	0	27	4	5	1
CC(=O)c1sc(N/N=C\c2ccc(Br)cc2)nc1C	1	-2	1	-4	1	27*
CC(=O)Nc1ccc(C(=O)CCl)cc1	-9	0	/	-4	/	2
c1ccc(N2OCC3Cn4c(nc5ccccc54)C32)cc1 (centres undefined)	1	0	8	-1	6	3
COc1ccc(NC(=O)C2CCCN2S(=O)(=O)c2cccc3nsnc23)c(OC)c1 (centres undefined)	-1	2	-5	5	4	5
O=c1c(O)c(-c2ccccc2)oc2cc(O)cc(O)c12	-5	/	/	/	/	/
COc1ccc(NS(=O)(=O)c2cc(NC(=O)c3ccc(=O)[nH]n3)ccc2C)cc1	-4	-5	/	-6	/	-2
Cc1ccc(Nc2nnc(-c3ccc(N4CCOCC4)c([N+](=O)[O-])c3)c3ccccc23)cc1	0	-11	-6	-15	5	48*
COCCN(C(=O)CCl)C(C(=O)NC1CCCCC1)c1ccccc1C (centres undefined)	2	6	99*	12	-4	-4
CN(C)c1ccc(C(=O)Nc2nnc(-c3ccc(Cl)cc3)o2)cc1	6	5	36*	1	-1	5
O=C(Cn1nc(C(=O)O)c2ccccc2c1=O)Nc1cccc(S(=O)(=O)N2CCCCC2)c1	8	/	/	/	/	/
O=C(NC1CCCCC1)C(c1ccco1)N(Cc1ccco1)C(=O)c1ccco1 (centres undefined)	1	1	-1	-3	2	-2
COc1ccc(N2Cc3ccc(C(=O)N/N=C\c4ccc(O)cc4O)cc3C2)cc1	-8	-8	-20	31*	50*	48*
Cc1ccc(Cl)cc1NC(=O)CN1C(=O)COc2ccc(S(=O)(=O)N3CCOCC3)cc21	3	1	1	6	0	0
Cc1ccc(N/N=C(\C#N)C(N)=S)c(C)c1	1	-3	-6	4	5	93*
COc1ccc(N(CC(=O)NCCSCc2ccccc2Cl)S(C)(=O)=O)cc1Cl	3	-1	-1	0	-3	-3
Nc1nc(CCl)nc(N(c2ccccc2)c2ccccc2)n1	-1	-3	78*	-6	-3	0
CC(C)(C)c1ccc(-n2ncc3c2CCCC3NC(=O)CCN2CCCC2=O)cc1 (centres undefined)	2	1	0	4	-2	4
COC(=O)N1C(=O)[C@](c2ccccc2)(C(C)C)N1C(=O)OC	0	-1	-5	-4	-4	35*
Cc1cccc(Nc2nnc(SC/C(O)=C(\C#N)c3nc4ccccc4[nH]3)s2)c1C	-3	0	3	6	6	82*
COCCN(C(=O)CCC(=O)Nc1cc(C)on1)C(C(=O)NC1CCCC1)c1ccccc1C (centres undefined)	-3	1	-6	2	-2	0
CC(C)=CCc1cc(-c2oc3cc(O)cc(O)c3c(=O)c2O)ccc1O	-3	-2	6	6	7	34*
O=C(C1CCCCCC1)N1CC[C@@H](N2CCC(O)CC2)[C@H](O)C1	-3	2	5	-2	-1	-5
Cn1cc(CN2CCC[C@H]2CO)c(-c2cccc(Cl)c2)n1	2	0	7	-10	0	8
O=C(NCCCO)NC12CC3CC(CC(C3)C1)C2	-3	-1	11	1	-4	-2
O=C(N/N=C/c1c(O)ccc2ccccc12)c1ccc[n+](CCO)c1	2	-4	44*	-3	-4	-1
